PubChem BioAssay (EPA / NIEHS)
Inconclusive results are not listed. The source made the active and inactive calls. The calls were made as follows, unless noted: active = hit-call score of the fitted dose curve at least 0.9, where 1 is the maximum; inconclusive = response in the unintended direction; inactive = score below 0.9.

What was measured:
[1] = molecular target: Cellular tumor antigen p53 (Homo sapiens) (UniProt P04637); assay: TOX21_p53_BLA_p3_ratio: Tox21 HCT-116 p53 Agonism Beta-lactamase Assay, Ratio, Phase 3 (AID 2283596)
Summary of the method: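 Cells were seeded at 4000/well, rested 5 h at 37C, then dosed with DMSO compound solutions (217-fold dilution) for 16 h. CCF4-AM substrate was loaded for 2 h at room temperature, and the 460/530 nm emission ratio was fitted for gain of signal versus DMSO.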

[2] = TOX21_p53_BLA_p4_viability: Viability Assessment in the Tox21 HCT-116 p53 Agonism Beta-lactamase Assay, Phase 4 (AID 2283597);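 also: hits lower the luminescence signal meaning cytotoxicity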
Summary of the method: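 4000 HCT116 cells per well; 5 h attachment; compounds from DMSO, 217-fold dilution; 16 h at 37C. Then CCF4-AM, 2 h RT, followed by CellTiter-Glo, 30 min RT, luminescence. Decrease = cytotoxicity.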

PGR (gene 5241) [3] = molecular target: PGR (gene 5241) (UniProt P06401); assay: TOX21_PR_BLA_Followup_Agonist_ratio: Tox21 HEK293 Progesterone Receptor (PR) Agonism Beta-lactamase Follow-Up Assay, Ratio (AID 2283933)
Summary of the method: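 Beta-lactamase reporter readout: ratio of cleaved (ch2) to uncleaved (ch1) substrate after 2 h room-temperature loading, following 16 h compound exposure at 37C. Cells were PR-UAS-bla HEK293T in 2% charcoal-stripped FBS medium. Viability was multiplexed by CellTiter-Glo.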

PGR (gene 5241) [4] = molecular target: PGR (gene 5241) (UniProt P06401); assay: TOX21_PR_BLA_Followup_Antagonist_ratio: Tox21 HEK293 Progesterone Receptor (PR) Antagonism Beta-lactamase Follow-Up Assay, Ratio (AID 2283934);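 also: PR-UAS-bla HEK293T cells stimulated with 1 nM R5020 agonist for 16 hr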
Summary of the method: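 Readout is the blue/green (ch2/ch1) substrate cleavage ratio after 2 hours at room temperature, following 16 hr co-treatment of PR-bla HEK293T cells with compound and 1nM promegestone. Multiplexed CellTiter-Glo viability flags cytotoxicity; DMSO baseline.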

[5] = TOX21_PR_BLA_Followup_Agonist_viability: Viability Assessment in the Tox21 HEK293 Progesterone Receptor (PR) Agonism Beta-lactamase Follow-Up Assay (AID 2283935);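 also: signal loss means lower viability so actives are cytotoxic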
Summary of the method: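 Run multiplexed with the beta-lactamase FRET read, this endpoint measures ATP by CellTiter-Glo luminescence (30 min, room temperature). PR-UAS-bla HEK293T cells received compound 6 hr after plating and were then incubated 16 hr at 37C in 2% stripped serum.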

[6] = TOX21_PR_BLA_Followup_Antagonist_viability: Viability Assessment in the Tox21 HEK293 Progesterone Receptor (PR) Antagonism Beta-lactamase Follow-Up Assay (AID 2283936);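 also: cells exposed to compound with R5020 agonist for 16 h; hits lower the luminescence signal meaning cytotoxicity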
Summary of the method: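 PR-UAS-bla HEK293T cells in medium with 2% charcoal-stripped FBS were treated with compounds plus R5020 for 16 hr at 37C. After the beta-lactamase read, CellTiter-Glo was added to the same wells and luminescence read after 30 min at room temperature.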

PGR (gene 5241) [7] = molecular target: PGR (gene 5241) (UniProt P06401); assay: TOX21_PR_LUC_Followup_Agonist: Tox21 HEK293 Progesterone Receptor (PR) Agonism Luciferase Follow-Up Assay (AID 2283937; active = hit-call score of the fitted dose curve at least 0.9, where 1 is the maximum; inactive = score below 0.9)
Summary of the method: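 Agonism scored as luciferase induction over DMSO, read by ONE-Glo after 30 min at RT. Compounds were incubated 16 h at 37C on HEK293-PR-A-luc cells (3,000/well, pre-plated 5 h) previously grown 5 days in charcoal-stripped serum.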

PGR (gene 5241) [8] = molecular target: PGR (gene 5241) (UniProt P06401); assay: TOX21_PR_LUC_Followup_Antagonist: Tox21 HEK293 Progesterone Receptor (PR) Antagonism Luciferase Follow-Up Assay (AID 2283938);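 also: curve fitted upward as signal gain over DMSO baseline despite antagonist label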
Summary of the method: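 HEK293-PR-A-luc cells, 3,000/well, preincubated 5 h at 37C before compound addition in DMSO; 16 h compound exposure at 37C. ONE-Glo luciferase luminescence read after 30 min at room temperature, fitted relative to DMSO baseline.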

[9] = TOX21_PR_LUC_Followup_Antagonist_viability: Viability Assessment in the Tox21 HEK293 Progesterone Receptor (PR) Antagonism Luciferase Follow-Up Assay (AID 2283940)
Summary of the method: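 Viability counter-readout: cellular ATP measured by luciferase luminescence after 16 h compound exposure at 37C of HEK293-PR-A-luc cells, which had been cultured in charcoal-stripped serum and seeded 5 h beforehand.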

[10] = TOX21_PR_LUC_Followup_Agonist_viability: Viability Assessment in the Tox21 HEK293 Progesterone Receptor (PR) Agonism Luciferase Follow-Up Assay (AID 2283941);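 also: loss of signal means cytotoxicity so actives lower viability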
Summary of the method: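 Cytotoxicity counter-readout in the PR-A luciferase reporter line HEK293, with 16 h compound exposure at 37C after cells were cultured in charcoal-stripped serum. Cellular ATP quantified by CellTiter-Glo luminescence.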

[11] = TOX21_p53_BLA_p5_viability: Viability Assessment in the Tox21 HCT-116 p53 Agonism Beta-lactamase Assay, Phase 5 (AID 2283600)
Summary of the method: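 Decreased CellTiter-Glo luminescence denotes lost viability. Exposure: 16 h at 37C, 5% CO2, with compounds from DMSO stocks diluted 217-fold in wells of 4000 cells.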

[12] = molecular target: Cellular tumor antigen p53 (Homo sapiens) (UniProt P04637); assay: TOX21_p53_BLA_p4_ratio: Tox21 HCT-116 p53 Agonism Beta-lactamase Assay, Ratio, Phase 4 (AID 2283601)
Summary of the method: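 HCT116 cells carrying an inducible beta-lactamase reporter were plated at 4000 cells/well, rested 5 h, then exposed to compounds in DMSO (217-fold dilution) for 16 h at 37C. CCF4-AM substrate was loaded 2 h at room temperature; 460/530 nm emission ratio scored gain-of-signal versus DMSO.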

[13] = molecular target: Cellular tumor antigen p53 (Homo sapiens) (UniProt P04637); assay: TOX21_p53_BLA_p5_ratio: Tox21 HCT-116 p53 Agonism Beta-lactamase Assay, Ratio, Phase 5 (AID 2283599)
Summary of the method: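 HCT-116 cells carrying a p53-inducible beta-lactamase reporter were seeded at 4000 cells/well and dosed after 5 h with compound in DMSO (217-fold dilution). After 16 h at 37C, CCF4-AM substrate was added for 2 h, and the 460/530 nm emission ratio was scored as gain-of-signal versus DMSO.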

Measured: outcome

Cellular tumor antigen p53 (Homo sapiens), sequence (P04637 whole entry, looked up): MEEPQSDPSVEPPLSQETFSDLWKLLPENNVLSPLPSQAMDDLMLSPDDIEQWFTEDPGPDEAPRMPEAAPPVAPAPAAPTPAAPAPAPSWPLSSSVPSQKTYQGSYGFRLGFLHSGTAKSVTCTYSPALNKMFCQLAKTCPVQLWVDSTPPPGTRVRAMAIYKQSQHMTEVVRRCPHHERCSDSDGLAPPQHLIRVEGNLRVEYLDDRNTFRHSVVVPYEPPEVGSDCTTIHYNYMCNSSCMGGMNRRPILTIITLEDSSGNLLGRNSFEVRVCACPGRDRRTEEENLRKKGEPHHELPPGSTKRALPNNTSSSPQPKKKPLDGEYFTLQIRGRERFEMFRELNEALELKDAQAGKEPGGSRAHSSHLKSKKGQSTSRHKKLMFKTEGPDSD
PGR (gene 5241), sequence (P06401 whole entry, looked up): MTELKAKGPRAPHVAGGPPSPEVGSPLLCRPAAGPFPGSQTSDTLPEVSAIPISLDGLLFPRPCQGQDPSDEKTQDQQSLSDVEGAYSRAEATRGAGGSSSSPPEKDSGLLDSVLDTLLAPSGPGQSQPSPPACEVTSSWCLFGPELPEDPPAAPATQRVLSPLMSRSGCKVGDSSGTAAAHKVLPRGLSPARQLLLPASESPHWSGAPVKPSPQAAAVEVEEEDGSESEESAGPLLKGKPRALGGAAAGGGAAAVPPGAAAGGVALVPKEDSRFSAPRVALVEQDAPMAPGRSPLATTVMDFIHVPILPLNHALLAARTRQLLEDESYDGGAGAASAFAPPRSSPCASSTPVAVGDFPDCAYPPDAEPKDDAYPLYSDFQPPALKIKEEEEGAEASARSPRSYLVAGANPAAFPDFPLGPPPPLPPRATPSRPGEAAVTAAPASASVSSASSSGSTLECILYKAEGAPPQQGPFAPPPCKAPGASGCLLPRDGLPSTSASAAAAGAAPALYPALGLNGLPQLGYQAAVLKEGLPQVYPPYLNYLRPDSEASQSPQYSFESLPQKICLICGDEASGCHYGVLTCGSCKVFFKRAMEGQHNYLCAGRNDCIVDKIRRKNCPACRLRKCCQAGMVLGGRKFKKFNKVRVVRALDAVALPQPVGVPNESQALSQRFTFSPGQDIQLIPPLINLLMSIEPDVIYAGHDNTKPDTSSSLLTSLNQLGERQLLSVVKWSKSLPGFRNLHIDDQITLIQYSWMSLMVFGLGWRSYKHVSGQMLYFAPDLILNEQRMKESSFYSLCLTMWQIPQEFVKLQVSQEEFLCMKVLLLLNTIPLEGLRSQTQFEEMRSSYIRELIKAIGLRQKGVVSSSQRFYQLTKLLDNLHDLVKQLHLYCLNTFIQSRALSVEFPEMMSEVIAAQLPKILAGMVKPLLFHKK

CN1CCN(C2=Nc3cc(F)ccc3Cc3ccccc32)CC1
not listed: [11] | [12] | [13]
inactive: all other assays above

CCCCOCCCC
inactive: [1] | [2] | [11] | [12]

NS(=O)(=O)c1ccccc1Cl
inactive: [1] | [2] | [11]

O=[N+]([O-])c1ccc(Oc2ccc([N+](=O)[O-])cc2)cc1
inactive: [1] | [13] | [11]

CC#CCC(C)[C@H](O)/C=C/[C@@H]1[C@H]2C/C(=C/CCCC(=O)O)C[C@H]2C[C@H]1O (stereo partly specified)
inactive: [1] | [2] | [12]

C=COCCCCO
inactive: [1] | [2] | [13] | [12]

CNC(=O)[C@H](Cc1c[nH]c2ccccc12)NC(=O)[C@@H](CC(=O)NO)CC(C)C
inactive: [1] | [2] | [13] | [11] | [12]

CNc1c2c(nn1C)CCCC2
inactive: [1] | [2] | [11]

CC(=O)N[C@@H](CC(=O)N[C@@H](CCC(=O)O)C(=O)O)C(=O)O
inactive: [1] | [13] | [11]

CN(C)CCN(Cc1ccccc1)c1ccccn1
inactive: [1] | [13]

CC(C)C(=O)O
inactive: [1] | [13] | [11]

NC(=O)Cc1cccc2ccccc12
inactive: [1] | [13] | [11]
